PubChem BioAssay (NCI)
The panel holds about 83,000 compounds, 20% with a hit somewhere; the sample as a whole holds those more often.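 Testing used 96-well plates and a 48-hour single-concentration exposure. Example: -40 means 40% of the starting cells died.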 Activity calls are given as the source filed them. The calls were made as follows: active = growth percent below 10; inactive = the rest.

Tests used:
Assay in all cases: NCI-60 one-dose screen, 48 h (100 = growth as untreated, 0 = no growth, -100 = all killed)
Conditions in all cases: 10 µM unless noted
[1] = tested on: DU-145 prostate
[2] = tested on: MALME-3M melanoma
[3] = tested on: MDA-MB-231 breast
[4] = tested on: RXF 393 renal
[5] = tested on: SF-268 CNS
[6] = tested on: SF-295 CNS
[7] = tested on: SF-539 CNS
[8] = tested on: UACC-257 melanoma
[9] = tested on: M14 melanoma
[10] = tested on: K-562 leukemia

Measured: growth

CC(=O)N1CCN(Cc2ccc3c(NNC(=O)c4cnccn4)nc4cc(F)ccc4n23)CC1
active: [7] 6.02% | [9] -31.4%
inactive: [1] 39.4% | [2] 30.4% | [3] 36.5% | [4] 54.2% | [5] 28.7% | [6] 10.7% | [8] 13.3%

CN1CCN(c2ccc3c(c2)nc(NNC(=O)c2ncccn2)c2cccn23)CC1
inactive: [8] 17.8%
active: [1] 1.57% | [2] -41.8% | [3] -45.8% | [4] -53.6% | [5] -15.7% | [6] -90% | [7] -83% | [9] -53.5%

O=C(O)c1ccc(-c2ccc(/C=N/NC(=O)c3[nH]c4ccc(Br)cc4c3-c3ccccc3)s2)cc1
inactive: [1] 28.2% | [10] 22.5% | [5] 21.1% | [8] 44.3% | [9] 28.2%
active: [2] -8.14% | [4] -24.4% | [6] -11.9% | [7] 1.96%

CC(=O)NNc1ccc2nnc(-c3ccccc3)n2n1
inactive: [1] 103% | [2] 98.5% | [3] 106% | [4] 101% | [5] 95% | [6] 104% | [7] 103% | [8] 109%

CC1=C(C(=O)OCc2ccccc2)C(c2ccc(-n3cncn3)cc2)n2c(nc3ccccc32)N1 (stereo not drawn)
inactive: [1] 67.7% | [10] 14.3% | [2] 50.9% | [4] 52.2% | [5] 71.5% | [6] 19.9% | [7] 38.3% | [8] 51.5% | [9] 50.5%

COc1ccc(NC(=O)c2sc3nc(C(C)C)ccc3c2N)cc1
inactive: [1] 78.9% | [10] 50% | [2] 83.4% | [4] 89.2% | [5] 99.7% | [6] 72.3% | [7] 84.1% | [8] 88.7% | [9] 93.4%

CC(C)CCNC(=O)N/C(N)=N/c1nc2ccccc2s1
inactive: [1] 66.4% | [10] 28.7% | [2] 77.1% | [4] 74.7% | [5] 72% | [6] 45.3% | [7] 56.8% | [8] 35.5% | [9] 79.6%

CC(=O)Nc1cccc(Nc2nc(N[C@H]3CCCc4ccccc43)c3ccccc3n2)c1
inactive: [1] 104% | [10] 94.2% | [2] 102% | [4] 120% | [5] 95.5% | [6] 97.3% | [7] 97.2% | [8] 102% | [9] 101%

N#Cc1cnn(C(=O)c2ccccc2Br)c1NC(=O)c1ccc(Br)cc1Cl
inactive: [1] 108% | [10] 105% | [2] 95.8% | [4] 100% | [5] 116% | [6] 94.9% | [7] 96.9% | [8] 98.5% | [9] 101%

N#Cc1c(-c2ccc(Cl)cc2)nc2n[nH]c(-c3ccc(Cl)cc3)c2c1-c1ccc(C(F)(F)F)cc1
active: [10] -21.3% | [2] -25.8% | [4] -14.7% | [5] 6.49% | [6] -54% | [7] -79.3% | [8] 7.34% | [9] -53.3%
inactive: [1] 19.8%

O=C(NNc1nc2cc(F)ccc2n2c(C(=O)N3CCN(C4CC4)CC3)ccc12)c1ncccn1
active: [6] -33.9% | [9] -33%
inactive: [1] 47.8% | [2] 33.2% | [3] 43.6% | [4] 64.8% | [5] 29.9% | [7] 12.9% | [8] 19.7%

C[C@H]1CN(C(=O)c2ccc3c(NNC(=O)c4ccncn4)nc4cc(F)c(F)cc4n23)CCN1
inactive: [1] 41.3% | [2] 33.6% | [3] 45.7% | [4] 52.9% | [5] 27.4% | [6] 12.4% | [8] 22.3%
active: [7] 8.55% | [9] -24.8%

O=C(NNc1nc2cc(F)ccc2n2c(CN3CC4CNCC4C3)ccc12)c1ccncn1 (stereo not drawn)
inactive: [1] 42.1% | [2] 22.5% | [3] 27.5% | [4] 64.1% | [5] 28.3% | [8] 12.1%
active: [6] 2.58% | [7] -10.3% | [9] -15.6%

COc1ccc(C(=O)/C=C/c2cccc(Cl)c2Cl)cc1S(N)(=O)=O
inactive: [2] 23.1% | [5] 18% | [8] 34.8%
active: [1] -76.3% | [3] 1.88% | [4] -71% | [6] -38.1% | [7] -75.5% | [9] -76.9%

CN1CCN(Cc2ccc(C(=O)Nc3cccc(C#Cc4cccc5[nH]nc(N)c45)c3)cc2C(F)(F)F)CC1
active: [1] -68% | [2] -82.6% | [3] -90.8% | [4] -93.6% | [5] -59% | [6] -93.4% | [7] -97.5% | [8] -94.7% | [9] -95.6%

COc1ccc(C(=O)/C=C/c2ccccc2Cl)cc1S(N)(=O)=O
inactive: [1] 117% | [2] 93.9% | [3] 91.9% | [4] 124% | [5] 92.1% | [6] 89.2% | [7] 97.5% | [8] 120% | [9] 109%

NS(=O)(=O)c1ccc(-n2cc(-c3cccc(NC(=O)c4ccc(Cl)c(C(F)(F)F)c4)c3)nn2)cc1
inactive: [1] 18.3% | [2] 39.9% | [5] 29.4% | [8] 39.1% | [9] 16.2%
active: [3] -5.26% | [6] 7.53% | [7] -38.8%

O=C(NNc1nc2cc(F)ccc2n2c(CN3CCCCC3)ccc12)c1cnccn1
active: [1] -43.7% | [3] -31.1% | [4] -83.3% | [5] -20.9% | [6] -92% | [7] -66% | [8] -81.1% | [9] -86.5%
inactive: [2] 22.6%

COc1cccc(/C=C/C(=O)c2ccc(OC)c(S(N)(=O)=O)c2)c1
inactive: [1] 31.8% | [2] 71.2% | [3] 49.4% | [4] 41.7% | [5] 39.5% | [6] 34.6% | [8] 65.8% | [9] 41.2%
active: [7] -11.6%

COc1ccc(C(=O)/C=C/c2cccc3ccccc23)cc1S(N)(=O)=O
active: [4] -59.4% | [6] -61.7% | [7] -83.4% | [8] -42.6% | [9] -74%
inactive: [1] 13.2% | [2] 30.1% | [3] 21.8% | [5] 14.4%

COc1ccccc1/C=C/C(=O)c1ccc(OC)c(S(N)(=O)=O)c1
active: [3] 7.39% | [4] -0.859% | [7] -4.72% | [9] 8.83%
inactive: [1] 26.4% | [2] 50% | [5] 21% | [6] 21.8% | [8] 59.6%

COc1ccc(-c2nnc3ccc(N/N=C/c4ccc(O)cc4)nn23)cc1
inactive: [1] 51.9% | [2] 64.2% | [3] 60.6% | [4] 42.7% | [5] 35.8% | [6] 43.6% | [7] 36.4% | [8] 82.3% | [9] 56.4%

COc1ccc(C(=O)/C=C/c2cccc(Cl)c2)cc1S(N)(=O)=O
active: [1] -40.6% | [3] -4.13% | [4] -65.8% | [5] 7.86% | [6] -88.8% | [7] -80.6% | [8] -29.6% | [9] -10.5%
inactive: [2] 27.6%

NS(=O)(=O)c1ccc(-n2cc(-c3cccc(NC(=O)c4cc(N5CCOCC5)cc(C(F)(F)F)c4)c3)nn2)cc1
inactive: [1] 83% | [2] 54.1% | [3] 37.4% | [5] 41.1% | [6] 54% | [7] 19.3% | [8] 66.3% | [9] 78.8%

Cc1cnc(C(=O)NNc2nc3cc(F)ccc3n3c(C(=O)N4CC5CC(C4)N5)ccc23)cn1
inactive: [1] 48.8% | [2] 43% | [3] 43.7% | [4] 60.4% | [5] 33.9% | [6] 11% | [8] 25.5%
active: [7] 8.21% | [9] -22.8%

O=C(Cn1c(/C=C/c2cccc([N+](=O)[O-])c2)nc2ccccc2c1=O)Nc1ccccc1
active: [7] 8.73%
inactive: [1] 69.4% | [2] 75.1% | [3] 33.8% | [4] 55.5% | [5] 78.5% | [6] 68.5% | [8] 104% | [9] 70.6%

CN1CCN(c2ccc3c(c2)nc(NNC(=O)c2cnccn2)c2cccn23)CC1
inactive: [5] 10.6%
active: [1] -9.7% | [2] -24.5% | [3] -35.1% | [4] -65.1% | [6] -81.3% | [7] -41.3% | [8] -48.6% | [9] -78.1%

CN1CCN(c2ccc(C(=O)/C=C/c3ccc(Br)cc3)cc2)CC1
inactive: [1] 32.9% | [2] 74.4% | [3] 16.7% | [4] 31.5% | [5] 62.2% | [6] 35.2% | [8] 25.4%
active: [7] -34.9% | [9] -36.3%

COc1ccc(C(=O)/C=C/c2ccc3ccccc3c2)cc1S(N)(=O)=O
active: [1] -9.03% | [3] 6.01% | [4] -60.2% | [6] -80.5% | [7] -87.9% | [8] -48.4% | [9] -78.5%
inactive: [2] 18.1% | [5] 12.8%
